# AMA1-RON2 inh – AMA1-RON2 (P. falciparum) interaction inhibition. AlphaScreen AMA1-biotinylated RON2 peptide binding. Potency, µM (highest dose often 58.2 µM), for inactives: top-dose activity change, negative = inhibition, most hits filed as inhibitors. 360,000 tested, 0.2% active. AID 720542; active = well fitted inhibition curve with a large enough effect; inconclusive = small, poorly fitted or top-dose-only effect; inactive = no such curve, though single readings can be large or run the other way;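 also: potency is read from the fitted curve at half-maximal effect; 0% = vehicle wells and -100% = peptide control; nearly all actives have a fitted effect of over 45% in size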
#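 AMA1 (3D7) with his tag at 25 nM final met compounds first, then biotinylated RON2 peptide at 25 nM; detection used donor plus acceptor beads, 10 µg/mL apiece, read by AlphaScreen after 30 min at room temperature.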
# MARV entry inh – inhibitors of Marburg virus binding or cell entry. 300,000 tested, 1.8% active. Marburg virus pseudotyped entry inhibition, cell reporter. Potency, µM (highest dose often 37.8 µM), without a hit: top-dose activity change, negative = inhibition, actives largely listed as inhibitors. AID 540276; calls by dose curve; tested in HEK293 cells; also: potency is read from the fitted curve at half-maximal effect; % is scaled to controls: 0 for no effect and ±100 for the full control effect
# LASV entry inh – inhibitors of Lassa virus binding or cell entry | Lassa virus pseudotype entry inhibition, cell reporter | AID 540256 | Potency, µM (series often up to 37.9 µM), without a hit: at the top dose activity change, negative = inhibition, hits mostly inhibitors | 300,000 tested, 1.2% active; calls by dose curve; tested in HEK293 cells; also: potency is read from the fitted curve at half-maximal effect; % is scaled to controls: 0 for no effect and ±100 for the full control effect; nearly all actives have a fitted effect of over 50% in size
# CHX counter – affects cycloheximide protein synthesis inhibition readout, counter-screen; cell reporter, cycloheximide protein synthesis inhibition counterscreen; max response, %; 300,000 tested, 12% active; AID 2314; in the data active = max response mostly above about 13%, no sharp cut-off; inactive = mostly below about 14%; also: read at 38.3 µM for the half of the compounds with a filed dose; 0% is about no effect
# Shiga inhibitor – blocks Shiga toxin action in Vero cells | 290,000 tested, 9.2% active | Vero cells, Shiga toxin protein synthesis inhibition reporter | inhibition, % at 38.7 µM; in the data active = inhibition mostly above about 28%, no sharp cut-off; inactive = mostly below about 43%; also: 0% is about no effect
# Active calls of the source: *; ? = inconclusive; . = no result shown; [ ] = another dose, or the depositor's remark. This excerpt belongs to a sample that is enriched for hits.
SMILES,AMA1-RON2 inh,MARV entry inh,LASV entry inh,CHX counter,Shiga inhibitor
O=C(CCCN1C(=O)/C(=C/c2ccccc2Cl)SC1=S)NNC(=O)c1ccccc1Cl,23%[2.32 µM],6.3µM*,?,-7,-15
O=C(NCCc1ccccc1)C(=O)NCC1CCCN1S(=O)(=O)c1cccs1 (stereo not given),8%,?,?,.,.
Cn1c(=O)c2c(nc(CN3CCN(c4ccc(F)cc4)CC3)n2Cc2ccccc2F)n(C)c1=O,6%,16µM*,-24%,-5,33
c1ccc2cc(-c3csnn3)ccc2c1,11%,16%[46.1 µM],17%,32*,108*
CCSC(C)CC1C/C(=N/O)c2c(CC)noc2C1 (stereo not given),-9%,?,-5%,3,4
CCCCCC(=O)N/N=C(\C)c1ccc(N2CCCCC2)cc1,27%,?,-20%,48*,58*
Cc1cccc(C)c1NC(=O)C1(C)CSCC(=O)N1CCCn1ccnc1 (stereo not given),-1%,.,.,.,.
Nc1c(Cl)c(Cl)nc(C(=O)N/N=C/c2ccco2)c1Cl,3%,.,.,-1,9
CC1=NN(c2ccccc2)C(=O)C1C=Nc1ccc(N(C)C)cc1 (stereo not given),?,-29%[46.1 µM],-20%,17*,39*
CCOC(=O)CC1COCCN1C(=O)c1ccc2oc(Cc3ccccc3)nc2c1 (stereo not given),3%,23%,-1%,48*,62*
O=C(COC(=O)c1ccc2ncsc2c1)Nc1cccc(Cl)c1,-16%,?,15%,.,.
CCN(c1ccccc1)S(=O)(=O)c1ccc(Cl)c(NC(=O)COC(=O)c2cc(O)c3ccccc3c2O)c1,.,.,.,12*,36*
COc1ccc2oc(=O)c(-c3nc(-c4ccc(C)c(C)c4)cs3)cc2c1,.,.,3%[46.1 µM],.,.
Cc1cc2cc3c(cc2nc1SCC(=O)OC(C)C)OCCO3,1%,?,-20%,8,-8
COc1ccc(C(=O)NCCn2cc(SCC(=O)Nc3cc(C)on3)c3ccccc32)cc1OC,-14%,?,-19%,-3,-23
CC(=O)N1c2ccccc2CC1C(=O)N1CCN(c2cccc(Cl)c2)CC1 (stereo not given),.,.,-14%[46.1 µM],.,.
c1csc(-c2nc(CN3CCSCC3)cs2)c1,-6%,?,?,45*,76*
O=C(O)c1csc(-c2ccccc2)n1,-2%,.,.,0,-5
Cc1ccccc1SCC(=O)Nc1cc(C(F)(F)F)ccc1N1CCOCC1,-1%,-28%,2%,.,.
O=Cc1ccccc1-n1cccn1,-3%,?,8%,31*,-9
Nc1cc(-c2ccc(Br)cc2)nn1Cc1ccccc1,-3%,-24%[46.1 µM],?,54*,91*
COc1cc2c(cc1OC)CN(C(=O)Nc1ccccc1)CC2,0%,?,3%[46.1 µM],5,-7
CSc1ccc(C(=S)N2CCCC2)cc1,0%,.,.,16*,25
CCOC(=O)c1ccc(NC(=S)NC(=O)C2CCCC2)cc1,9%,-8%[46.1 µM],4%[46.1 µM],27*,21
CC(=O)c1c(C)[nH]c(C(=O)NCCC2=CCCCC2)c1C,3%,?,?,49*,105*
SMILES,AMA1-RON2 inh,MARV entry inh,LASV entry inh,CHX counter,Shiga inhibitor
CC(C)n1nnnc1SCC(=O)Nc1ccc2c(c1)OCO2,25%,?,?,26*,70*
C/C(=N\Nc1nc2ccccc2nc1C)c1ccccc1O,71%,4%[46.1 µM],-15%,12,16
NC(=O)c1nsc(C(=O)N(c2ccccc2)C(C(=O)NCc2ccc(F)cc2)c2ccco2)c1N (stereo not given),19%,?,?,1,-2
Cc1cccc(NCc2ccccc2O)c1C,-11%,11%,-10%,12,-1
Cc1ccc(C)c(NC(=O)CN(C)C(=O)c2ccccn2)c1,1%,.,.,.,.
CCOc1cc(N2CCOCC2)c(OCC)cc1NC1=NCCCCC1,-4%,-19%,4%,0,-11
Nc1ncnc2c1ncn2[C@@H]1O[C@H](COP(=O)(O)OP(=O)(O)OP(=O)(O)O)[C@H]2OC3(O[C@H]21)C([N+](=O)[O-])=CC(=[N+]([O-])[O-])C=C3[N+](=O)[O-] (stereo not given in full),.,.,.,7,17
Cc1ccc2c(c1)cc(CN(Cc1ccco1)C(=O)COc1ccccc1)c1nnnn12,9%,?,?,26*,65*
Cc1cnc(C(=O)Nc2nnc(C)s2)cn1,93%,1%,6%,-2,9
Nc1nc(-c2ccccc2)c(-c2ccccc2)o1,9%,-12%[46.1 µM],?,-2,34
C#CCCCO/N=C1\C[C@@H](O)[C@@H](O)[C@@H]2[C@@H]3C(=O)N(c4ccc(F)cc4F)C(=O)[C@@H]3CC[C@@H]12,.,-8%[14.2 µM],.,.,.
COC(CNC(=O)c1c[nH]c2ccc(S(=O)(=O)N(C)c3ccc(F)cc3)cc2c1=O)OC,-6%,10%[46.1 µM],-30%[46.1 µM],1,1
OCc1cn(-c2ccccc2)nc1-c1ccc(Br)cc1,5%,.,.,32*,33*
Cc1ccnc(NC(=O)Nc2ccc3c(c2)OCO3)c1,3%,?,?,27*,74*
Cc1cncn1CCc1nc2c3ccccc3nc(SCC(=O)Nc3ccccc3F)n2n1,.,.,9%[46.1 µM],.,.
COc1ccc(/C=N/NC(=O)c2ccc3c(c2)OCO3)c(C(=O)O)c1OC,0%,.,.,11*,25
Cn1c(=O)n(CCCOc2ccc(Cl)cc2)c2ccccc21,1%,17%[46.1 µM],15%,19*,4
O=C1CCc2cccc(O)c2N1,17%,14%,?,.,.
O=C(OCC(=O)N1CCOCC1)c1ccccc1SCC(=O)N1CCCC1,1%,13%,17%,-3,-9
O=C(Nc1cc(C(=O)Nc2ccc(S(=O)(=O)O)cc2S(=O)(=O)O)cc(C(=O)Nc2ccc(S(=O)(=O)O)cc2S(=O)(=O)O)c1)Nc1cc(C(=O)Nc2ccc(S(=O)(=O)O)cc2S(=O)(=O)O)cc(C(=O)Nc2ccc(S(=O)(=O)O)cc2S(=O)(=O)O)c1,.,13µM*,.,.,.
CCC(NC(C)C)C(O)c1ccc(O)c(O)c1 (stereo not given),-28%,-1%,?,-2,16
O=C(CSc1ncccc1C(=O)Oc1ccccc1Cl)Nc1ccccc1Cl,.,.,?,20,64*
CN(c1ccccc1)S(=O)(=O)c1cccc(NC(=O)CN2CCCc3ccccc32)c1,-28%,8.9µM*,?,2,28
COc1ccc(NC(=O)N2CC(C)OC(C)C2)cc1OC (stereo not given),-3%,8%,2%,1,11
CC(=O)Nc1cccc(OCc2ccc(S(=O)(=O)Cc3ccccc3)cc2)c1,-9%,-25%,-1%,40*,64*
COc1cccc(NC(=O)Nc2ccc3c(c2)CCC3)c1,7%,.,.,39*,75*

# Bioassay records: PubChem, National Center for Advancing Translational Sciences (NCATS)
